Bioassay records as filed in PubChem BioAssay.
Shown are actives, neighbours in structure and some others; about 3.6% of the full set was active somewhere.
FAS-TE inh: FAS thioesterase domain inhibitors, primary screen, biochemical, fluorescence intensity, uHTS. Fatty acid synthase (Homo sapiens), P49327. recombinant FAS-TE, OMFH fluorogenic substrate, fluorescence endpoint. inhibition, % at 15 µM. 0.67% of 360,000 active. AID 602261, 2012;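 active = compounds whose normalised, plate-corrected inhibition of enzyme fluorescence in the single-dose primary screen is 50% or more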;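 also: 0% = DMSO with enzyme and 100% = substrate without enzyme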
CRFR2-BP antag: antagonists of CRF-BP/CRF-R2 complex, primary screen, cell-based, HEK293, calcium dye fluorescence, uHTS | CRF-induced calcium fluorescence | inhibition, % at 11.8 µM | 0.59% of 350,000 active | AID 588475, 2011;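 active = inhibition of the ligand-induced calcium signal above about 50% at the single tested concentration, limit read from the data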
CendR NRP1 mod: modulators of CendR peptide binding to NRP-1, primary screen, biochemical, fluorescence polarization, uHTS. AID 602438, 2012. inhibition, % at 25 µM. FAM-RPARPAR peptide binding to NRP-1. 0.85% of 360,000 active. Neuropilin-1 (Homo sapiens), O14786;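 active = inhibition or corrected inhibition above about 18%, plus a signal ratio from 0.5 to 1.5, limit read from the data, passing the limit was not always enough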
Target sequence (O14786 whole entry, looked up): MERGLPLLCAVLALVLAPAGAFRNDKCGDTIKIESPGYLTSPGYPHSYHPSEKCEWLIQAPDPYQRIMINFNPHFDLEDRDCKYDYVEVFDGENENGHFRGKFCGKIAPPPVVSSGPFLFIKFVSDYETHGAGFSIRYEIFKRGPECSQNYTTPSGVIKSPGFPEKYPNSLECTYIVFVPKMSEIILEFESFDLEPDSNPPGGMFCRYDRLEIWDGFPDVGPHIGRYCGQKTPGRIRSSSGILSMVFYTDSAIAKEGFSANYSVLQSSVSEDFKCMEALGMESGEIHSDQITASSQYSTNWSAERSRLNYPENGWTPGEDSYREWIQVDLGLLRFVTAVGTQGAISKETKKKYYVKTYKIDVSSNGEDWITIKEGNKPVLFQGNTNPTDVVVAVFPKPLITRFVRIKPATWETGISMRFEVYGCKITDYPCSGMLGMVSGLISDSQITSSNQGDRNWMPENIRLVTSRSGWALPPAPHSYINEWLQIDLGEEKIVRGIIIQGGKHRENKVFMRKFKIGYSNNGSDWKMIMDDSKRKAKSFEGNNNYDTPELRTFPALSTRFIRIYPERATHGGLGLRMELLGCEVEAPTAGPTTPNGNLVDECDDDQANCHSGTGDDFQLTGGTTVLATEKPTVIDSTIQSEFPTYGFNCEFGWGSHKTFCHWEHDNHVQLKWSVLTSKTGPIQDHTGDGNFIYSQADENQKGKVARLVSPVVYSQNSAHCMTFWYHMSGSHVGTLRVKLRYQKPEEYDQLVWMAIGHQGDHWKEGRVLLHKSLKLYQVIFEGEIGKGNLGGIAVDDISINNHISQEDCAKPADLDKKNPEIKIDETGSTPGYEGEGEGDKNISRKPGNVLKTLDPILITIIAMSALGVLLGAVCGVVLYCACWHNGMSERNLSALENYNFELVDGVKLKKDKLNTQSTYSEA
Myeloid diff MLP: induction of myeloid progenitor differentiation, primary screen, cell-based, flow cytometry, MLPCN library; ER-HoxA9 myeloid progenitors, lysozyme-GFP differentiation; calls only at 10 µM; 1% of 360,000 active;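 active = normalized GFP-positive differentiation at or above the plate's own cutoff, the solvent-only control mean plus 3 SD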;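 also: cells exposed to compound for four days before flow analysis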
NadD block: inhibitors of S. aureus NadD, primary screen, biochemical, colorimetric, uHTS | Nicotinate-nucleotide adenylyltransferase NadD (Staphylococcus aureus N315) | AID 602399, 2012 | 0.78% of 360,000 active | purified NadD enzyme, colorimetric absorbance read-out | inhibition, % at 20 µM; in the data active = inhibition above about 26%
FAS-TE conf: FAS thioesterase domain inhibitors, confirmation, biochemical, fluorescence intensity, single concentration; 45% of 2,300 active; shares compounds with FAS-TE inh; recombinant FAS-TE, OMFH fluorogenic substrate; AID 624325, 2012; inhibition, % at 15 µM;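 active = compounds inhibiting the enzyme by at least 50% at 15 µM in any one of the replicates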;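 also: 0% = enzyme with DMSO only and 100% = wells lacking enzyme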
Numbers without * were called inactive; i = inactive; ? = inconclusive; / = not tested or not shown.

SMILES | FAS-TE inh | CRFR2-BP antag | CendR NRP1 mod | Myeloid diff MLP | NadD block | FAS-TE conf
COC(=O)[C@]1(Cc2ccccc2)N[C@H](c2ccc(-c3cccc(Cl)c3)c(OC)c2)[C@@H]2C(=O)N(C)C(=O)[C@@H]21 | 93* | -7 | -24 | i | 20 | 44
N#Cc1ccc(S(=O)(=O)N2CCN(CC(=O)Nc3ccccc3C(=O)NC3CC3)CC2)cc1 | 1 | -7 | -2 | i | -8 | /
O=C(COC(=O)c1cc(F)c(F)cc1Cl)NC1CCCCCC1 | 56* | 20 | 0 | i | -6 | 68*
Cc1cccc(NC(=O)CCc2nc3sc4c(c3c(=O)[nH]2)CCCC4)c1 | -5 | -18 | -4 | i | -1 | /
COc1ccc(-c2nn(-c3ccccc3)cc2/C=C/C(=O)O)cc1[N+](=O)[O-] | 53* | 4 | 4 | i | -5 | 62*
O=C(Nc1cccc(OC(F)(F)F)c1)C1Cc2c(-c3ccc4c(c3)OCO4)ccnc2O1 (stereo not drawn) | 22 | / | -103 | i | 2 | /
O=C(OCC1OC(n2ccc(=O)[nH]c2=O)C2OC12)c1ccccc1 (stereo not drawn) | -7 | -6 | 5 | i | -5 | /
CCS(=O)(=O)c1ccc2oc(Nc3ccc(C(C)C)cc3)nc2c1 | 52* | -2 | 1 | i | -3 | 47*
COc1ccc(C(=O)NC2CC2)cc1OC1CCN(Cc2ccc(F)c(F)c2)CC1 | -3 | -1 | -4 | i | -1 | /
COc1ccc(C2CC23N=C(c2ccccc2)OC3=O)cc1 (stereo not drawn) | 85* | 11 | 3 | i | -2 | 96*
CN(Cc1ccc(Cl)cc1Cl)C(=O)Cc1ccc(S(=O)(=O)N2CCOCC2)s1 | 14 | -14 | -10 | i | -3 | /
O=C(CC1CCCC1)N1CCN(S(=O)(=O)c2cccc(Br)c2)CC1 | 1 | -1 | -8 | i | 0 | /
O=C(COc1ccccc1)N1CCN(C(=O)c2ccc([N+](=O)[O-])cc2)CC1 | -2 | 11 | 6 | i | 4 | /
COc1ccc([C@@H]2[C@@H]3C(=O)N(C(C)(C)C)C(=O)[C@@H]3[C@]3(Cc4ccc(Cl)cc4)C(=O)N(c4ccc(C)cc4)C(=O)N23)cc1 | 92* | -8 | 12 | i | 8 | 39
COc1cc(C2NCC(c3ccc(Cl)cc3Cl)c3c2[nH]c2ccccc32)cc(OC)c1OC (stereo not drawn) | 66* | 21 | 5 | i | 23 | 27
COc1cc(/C=N/NC(=O)C(Cc2c[nH]c3ccccc23)NC(=O)OCc2ccccc2)cc([N+](=O)[O-])c1O (stereo not drawn) | 75* | 40 | 18 | i | 42* | 75*
CC(C)CCSc1nc(N)c(C#N)cc1C#N | 65* | -1 | -15 | i | -3 | 9
COc1ccc(NS(=O)(=O)c2cc([N+](=O)[O-])ccc2NN=Cc2ccccc2OCC(=O)O)cc1 | 34 | 12 | -24 | i | 19 | /
CC1Cc2cc(-c3csc(NC(=O)Cc4cccs4)n3)ccc2N1S(C)(=O)=O (stereo not drawn) | 51* | -21 | -2 | i | -3 | 53*
CC(C)(C)OC(=O)C[C@H]1C/C=C\C[C@H](CC(=O)N[C@H](CO)Cc2ccccc2)C(=O)N[C@H](Cc2ccccc2)COC1=O | 2 | 8 | -1 | i | 3 | /
Cc1ccc(Cl)cc1N1CCN(C(c2ccc(C#N)cc2)c2nnnn2C2CCCC2)CC1 (stereo not drawn) | 69* | 7 | 8 | i | 30 | -2
COc1cccc(OCCOc2ccc(/C=C3/SC(=S)NC3=O)cc2)c1 | 68* | 41 | -69 | i | 29 | 40
Cc1ccc(CN2C(=O)CNC2=S)cc1 | -2 | 19 | 0 | i | -9 | /
CN(C)C(=O)COc1ccc2ccc(=O)oc2c1 | 1 | -28 | 0 | i | -3 | /
CCCCn1c(CN2CCN(c3ccccc3)CC2)nc2c1c(=O)n(C)c(=O)n2C | 50* | -38 | 5 | i | 2 | 50*
SMILES | FAS-TE inh | CRFR2-BP antag | CendR NRP1 mod | Myeloid diff MLP | NadD block | FAS-TE conf
CCCCNC(=O)C1(C)CCCCCN1Cc1cc2ccccc2o1 (stereo not drawn) | 14 | / | 4 | i | 1 | /
CCOc1ccc2oc(C(=O)NNC(=O)c3ccccc3O)c(C)c2c1 | 12 | -3 | -7 | i | 3 | /
O=C(NCCN1C(=O)S/C(=C\c2ccc(Cl)c([N+](=O)[O-])c2)C1=O)C1=COCCO1 | 52* | -8 | 3 | i | 2 | 41
O=C(CN(C(=O)c1ccc(Cl)cc1)C1CCCCC1)Nc1ccc(Cl)c([N+](=O)[O-])c1 | 76* | -23 | -10 | i | 16 | 12
COc1ccc(N(C(=O)c2snc(C(N)=O)c2N)C(C(=O)NCc2ccc(F)cc2)c2ccc(O)cc2)cc1 (stereo not drawn) | 41 | 19 | 11 | i | 11 | /
CCOC(=O)c1cc(CC)sc1NC(=O)c1cc([N+](=O)[O-])ccc1N1CCOCC1 | 61* | -7 | 2 | ? | 4 | 21
CN(C)S(=O)(=O)c1cccc(NC(=S)NCCc2ccccn2)c1 | -3 | -1 | 6 | i | 10 | /
CCOc1cc(/C=N\Nc2nc(Nc3ccccc3)nc(N3CCOCC3)n2)ccc1OC(=O)c1ccco1 | 72* | 12 | -3 | i | 15 | 17
O=C(COC(=O)c1cc([N+](=O)[O-])ccc1N1CCOCC1)NC1CCCCC1 | 92* | -2 | 0 | i | -1 | 91*
COC(=O)c1cc(NC(=S)NCc2ccc(Cl)cc2)cc(C(=O)OC)c1 | 51* | -78 | -6 | i | -1 | 36
Cc1ccc(-c2nnn(CC(=O)N(CC(=O)NC(C)C)c3cnc4ccccc4c3)n2)o1 | -6 | -3 | -1 | i | 1 | /
COc1ccc(/C=N\NC(=O)CNC(=O)C(c2ccccc2)c2ccccc2)cc1[N+](=O)[O-] | 54* | 19 | -9 | i | 12 | 42*
O=C(Nc1ccc(Br)cc1)c1cccc(-n2cnnn2)c1 | 52* | 2 | 0 | i | -4 | 31*
Brc1ccc([C@H]2CN3CCSC3=N2)cc1 | -18 | 7 | -10 | i | -1 | /
CCOc1cc(/C=N/NC(=O)c2ccc3c(c2)OCCO3)cc(Br)c1O | 2 | -2 | 6 | i | 14 | /
O=C(c1cc(-c2cccs2)nc2ccccc12)N1CCN(S(=O)(=O)c2ccccc2)CC1 | 48 | -23 | -9 | ? | 10 | /
